According to the supplement of paper PMC6555819:

Assays:
Test in all cases: PBM binding z-score (relative to random genomic background probes); higher = stronger binding; sequences stand for … in GC…GCGATTGACAGCGTAGAATGAAGG
[1] = test system: FXR:RXRa (NR concentration 270 nM, RXRa partner concentration 90 nM)
How it was run: (§1)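 Ligand-free nuclear receptor dimers were bound for 1 h to custom Agilent 4×180K protein-binding microarrays. Detection used antibodies against each partner (one per run). Binding z-scores rest on regression-normalized fluorescence, with random background probes as the reference.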

[2] = test system: LXRa:RXRa (NR concentration 270 nM, RXRa partner concentration 90 nM)
How it was run: as §1

[3] = test system: LXRa homodimer (NR concentration 270 nM)
How it was run: as §1

[4] = test system: LXRb:RXRa (NR concentration 270 nM, RXRa partner concentration 90 nM)
How it was run: as §1

[5] = test system: LXRb homodimer (NR concentration 270 nM)
How it was run: as §1

[6] = test system: PPARa:RXRa (NR concentration 270 nM, RXRa partner concentration 90 nM)
How it was run: as §1

[7] = test system: PPARg:RXRa (NR concentration 180 nM, RXRa partner concentration 90 nM)
How it was run: as §1

[8] = test system: PPARg:RXRa 270nM:90nM, anti-RXR (NR concentration 270 nM, RXRa partner concentration 90 nM)
How it was run: as §1

[9] = test system: PPARg:RXRa 30nM:10nM, anti-RXR (NR concentration 30 nM, RXRa partner concentration 10 nM)
How it was run: as §1

[10] = test system: PPARg:RXRa 90nM:30nM, anti-RXR (NR concentration 90 nM, RXRa partner concentration 30 nM)
How it was run: as §1

Row | Sequence | PBM binding z-score [1] | PBM binding z-score [2] | PBM binding z-score [3] | PBM binding z-score [4] | PBM binding z-score [5] | PBM binding z-score [6] | PBM binding z-score [7] | PBM binding z-score [8] | PBM binding z-score [9] | PBM binding z-score [10]
1 | TTACCAAGGTGAAAGGTAGTTGATGCACGCCTTG | 0.796 | 0.851 | -0.137 | 0.456 | -0.64 | 2.7 | 3.76 | 4.56 | 2.81 | 4.51
2 | CGAACTAGGTCAAGGACCGTGAATCTCCGCACGC | 3.28 | 2.1 | -0.026 | 1.26 | -0.781 | 4.64 | 7.76 | 6.89 | 4.37 | 6.74
3 | TCAGACAGGTGAATGTAACTCAGGTACGCAGTCG | 0.149 | 0.452 | 0.0267 | 0.271 | -0.401 | 0.789 | 0.834 | 1.72 | 2.99 | 2.36
4 | TCGTGTAGGTTAGGGGCATTCAGAATGGCGTCGA | 1.04 | 0.994 | 0.245 | 1.63 | 0.909 | 1.6 | 0.371 | 1.78 | 2.01 | 2.06
5 | GGAACTAGGGCATTCGAGTTGATAGCATGGCGAT | 0.225 | 0.214 | -0.0911 | -0.433 | -0.474 | 2.54 | 3.49 | 3.04 | 0.86 | 1.91
6 | GCAGACAGGTGAAACTCAGGTAACTCAGGGTGGC | 0.432 | 0.209 | -0.137 | -0.208 | -0.746 | 1.13 | 0.585 | 0.196 | -0.602 | -0.156
7 | GGAACGAGGACATTCGAGTTGATAGCATGGCGAT | 0.116 | -0.183 | -0.644 | -0.72 | -0.703 | -0.304 | 0.664 | -0.0182 | -0.118 | -0.155
8 | TAGCCTAGGTCATTTAGGGGCCAGTATAGAAAGC | 4.42 | 4.04 | 0.996 | 3.09 | 1.69 | 3.41 | 1.46 | 2.15 | 0.169 | 1.49
9 | TATACAGGGTCAAGGGCCAGAGTACGAATGTCGA | 6.63 | 5.65 | 1.91 | 4.4 | 2.42 | 5.8 | 7.15 | 6.47 | 3.84 | 5.91
10 | ATCCCTAGGTAACAAGTTCAGTGAAAGAGAGGAC | 0.484 | 0.833 | 0.361 | 0.843 | 0.823 | 0.724 | 0.555 | 0.236 | 0.0944 | 0.289
11 | TCAGACAGGTGAAGGTCACTCAGGTACGCAGTCG | 3.13 | 3.62 | 1.36 | 3.13 | 0.146 | 3.72 | 2.39 | 3.12 | 3.84 | 3.76
12 | TCGAGTAGGTTACCAATGGGGCATTCAACTTTCT | 0.374 | 1.64 | -0.293 | 1.55 | 0.172 | 1.67 | 0.652 | 1.67 | 1.26 | 1.67
13 | ACTCTTAGTTGAGACGAGGGCAACCGATAGGTTG | 0.56 | -0.132 | -0.317 | 0.037 | -0.519 | 0.348 | 0.499 | -0.0707 | -0.348 | -0.0252
14 | TCATATAGGTAATACAGGTGAAATTCGGCATCTA | 1.05 | 1.37 | 0.75 | 1.17 | 0.147 | 1.96 | 1.65 | 2.53 | 3.85 | 3.09
15 | TCTAGTTGGTCACGGATGTCACACACGACGGGTA | 0.669 | 0.373 | 0.422 | 0.666 | 0.393 | 1.18 | 1.32 | 2.25 | 3.22 | 2.84
16 | TCATATAGCTAAATGCTAGGTGAAAGTCCGATCT | 0.567 | 0.2 | -0.0142 | 0.288 | -0.55 | 0.6 | 0.313 | 1.67 | 2.82 | 2.07
17 | CGTCCAAGGTCAGCAGGGCAGTGAAAGCGACGTG | 5.27 | 3.24 | -0.203 | 2.34 | -0.623 | 4.47 | 3.08 | 3.74 | 0.535 | 2.52
18 | TCTAGTTGGCCAAAGGTCACACACTCGAAATGCG | 5.4 | 5.41 | 3.89 | 5.44 | 1.17 | 6.16 | 11 | 9.37 | 11.1 | 11.3
19 | CCTAGTTGGTCAAGTTCACACACGCTATAGGTAC | 1.66 | 2.31 | 1.74 | 2.18 | 0.695 | 2.19 | 1.3 | 1.5 | 0.803 | 1.16
20 | CTTACTGGGCCACGAAAGGTCATTGATTCAGTGA | 5.51 | 6.24 | 4.47 | 5.13 | 0.827 | 5.66 | 6.99 | 6.33 | 4.14 | 5.7
21 | GCTAGCAGGCCATTTGGGTCACTCAGTGACGGGC | 0.0736 | -0.00862 | -0.609 | -0.133 | -1.43 | 1.14 | 0.272 | 0.402 | -0.825 | -0.0196
22 | CCTATTAGTTGACCATAAGGGGAACCGAAGCTCG | 0.142 | 0.366 | 0.327 | 0.217 | 0.84 | 0.0558 | 0.299 | 0.112 | -0.0773 | 0.104
23 | CAAACTAGGTCAAAGGTCCAAGTCGAGCCAACCA | 5.12 | 4.21 | 0.693 | 3.08 | 0.0587 | 6.27 | 12.8 | 10.1 | 12.4 | 12.2
24 | GGAACGAGGGCAGTCGAGTTGATAGCATGGCGAT | 0.203 | -0.214 | -0.72 | -0.752 | -1.02 | 0.405 | 0.453 | -0.213 | -0.485 | -0.457
25 | TCTTGTAGATCAATAGAGGTTAAGAACGTGCGCT | 0.948 | 2.59 | 0.355 | 1.46 | -0.115 | 1.92 | 0.397 | 1.66 | 2.84 | 2.58
